Laboratory results as given in PubChem BioAssay AID1224921 (Broad Institute, 2016).
Out of some 1,400 compounds screened, about 350 (25%) were called active. Another 2% or so got no clear call; they are omitted. How the calls were made is not given here. The list is a sample of the results. Results with a measured potency or affinity are listed apart.

test: C. difficile growth inhibition, confirmation, 4-point retest (AID 1224921); details: Clostridioides difficile clinical isolate growth, OD600, 24 h, active compounds read low; at 30 µM unless noted;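 further: plate controls were DMSO wells for no effect and levofloxacin 16 µg/mL wells for full effect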

Max activity, inactive:
CCCN1C[C@@H](C)[C@@H](OC)CN(C)C(=O)c2cc(NC(=O)c3cccc(F)c3)ccc2OC[C@H]1C -11.3% [at 1.95 µM]
CO[C@@H]1CN(C)C(=O)c2cc(NC(C)=O)ccc2OC[C@@H](C)N(C(=O)c2ccccn2)C[C@@H]1C -15.1% [at 8 µM]
C[C@H]1CN([C@@H](C)CO)C(=O)Cc2cc(NS(=O)(=O)c3cccs3)ccc2O[C@@H]1CN(C)Cc1ccc(Cl)c(Cl)c1 33.5% [at 8 µM]
COc1ccc(NC(=O)Nc2ccc3c(c2)[C@H]2C[C@H](CC(=O)N[C@@H](C)c4ccccc4)O[C@@H](CO)[C@H]2O3)cc1 -8.28% [at 2.1 µM]
Cc1ccccc1S(=O)(=O)N1[C@H](CO)[C@@H](c2ccc(C#CC3CC3)cc2)[C@@H]1C#N 34.7%
COc1ccccc1C#Cc1ccc([C@H]2[C@@H](C#N)N(C(=O)C3CC3)[C@H]2CO)cc1 22.1% [at 8 µM]
O=C(C[C@@H]1CC[C@@H](NC(=O)Nc2cc(F)ccc2F)[C@H](CO)O1)NCc1ccc2c(c1)OCO2 8.77%
C[C@@H]1CN([C@H](C)CO)C(=O)c2cc(NC(=O)Nc3cccc4ccccc34)ccc2O[C@@H](C)CCCCO[C@H]1CN(C)S(=O)(=O)c1cn(C)cn1 30.5% [at 35 µM]
CO[C@@H]1CN(C)C(=O)c2cc(NS(=O)(=O)c3cn(C)cn3)ccc2OC[C@@H](C)N(Cc2ccc(C(F)(F)F)cc2)C[C@H]1C 43.6%
CO[C@@H](CN(C)S(=O)(=O)c1ccc(C)cc1)[C@H](C)CN(C(=O)Nc1ccccc1F)[C@@H](C)CO -7.73% [at 8 µM]
C[C@@H]1CCCCO[C@@H](CN(C)S(=O)(=O)c2cn(C)cn2)[C@H](C)CN([C@H](C)CO)C(=O)c2cc(NS(=O)(=O)c3ccccc3)ccc2O1 -10.5% [at 0.5 µM]
CO[C@@H]1CN(C)C(=O)c2ccc(NS(=O)(=O)c3cn(C)cn3)cc2OC[C@@H](C)N(Cc2ccc(C(F)(F)F)cc2)C[C@H]1C 35.5% [at 8 µM]
CO[C@H]1CN(C)C(=O)c2cc(NC(=O)c3cccc(F)c3)ccc2OC[C@H](C)N(C(C)=O)C[C@@H]1C -4.07% [at 1.95 µM]
C[C@@H]1CN([C@H](C)CO)S(=O)(=O)c2ccc(C3=CCCCC3)cc2O[C@@H]1CN(C)Cc1ccncc1 19.4%
COc1ccc(S(=O)(=O)Nc2ccc3c(c2)OC[C@@H](C)N(C)C[C@@H](C)[C@H](OC)CN(C)C3=O)cc1 -9.73% [at 1.95 µM]
C[C@@H]1CN([C@H](C)CO)C(=O)Cc2cc(NS(C)(=O)=O)ccc2O[C@@H]1CN(C)Cc1ccc(-c2ccccc2)cc1 52.1%
O=C(C[C@@H]1C[C@@H]2c3cc(NC(=O)Nc4ccc(C(F)(F)F)cc4)ccc3O[C@@H]2[C@H](CO)O1)NCc1ccccn1 -9.23% [at 1.95 µM]
CCCC(=O)Nc1ccc2c(c1)OC[C@@H](C)N(CCc1ccccc1)C[C@H](C)[C@H](OC)CN(C)C2=O -4.85% [at 1.95 µM]
C[C@H](CO)N1C[C@H](C)[C@H](CN(C)Cc2cccnc2)Oc2cc(C3=CCCCC3)ccc2S1(=O)=O 37%
O=C(C[C@H]1C[C@H]2c3cc(NC(=O)Nc4ccc(F)cc4)ccc3O[C@H]2[C@@H](CO)O1)NC1CCCC1 -13.7% [at 8 µM]
C[C@@H]1CN([C@H](C)CO)C(=O)c2ccccc2-c2ccccc2CO[C@@H]1CN(C)S(=O)(=O)c1ccsc1 12% [at 1.95 µM]
COc1ccc(S(=O)(=O)Nc2ccc3c(c2)CC(=O)N([C@@H](C)CO)C[C@@H](C)[C@H](CN(C)CC2CCCCC2)O3)cc1 25.5%
COc1ccccc1S(=O)(=O)N[C@@H]1C=C[C@H](CC(=O)N2CCCCC2)O[C@@H]1CO -6.91% [at 0.5 µM]
C[C@@H]1CN([C@H](C)CO)C(=O)c2cccc(NC(=O)Nc3ccc(C(F)(F)F)cc3)c2O[C@H]1CN(C)S(=O)(=O)c1ccc(Cl)cc1 33.1%
C[C@@H]1CN([C@@H](C)CO)C(=O)c2cccc(NC(=O)Nc3ccc(C(F)(F)F)cc3)c2O[C@H]1CN(C)S(=O)(=O)c1ccc(Cl)cc1 49.8%
C[C@H]1CCCCO[C@H](CN(C)S(=O)(=O)c2cn(C)cn2)[C@@H](C)CN([C@@H](C)CO)C(=O)c2cc(NC(=O)CCCN(C)C)ccc2O1 5.89% [at 8 µM]
C[C@H](CO)N1C[C@H](C)[C@@H](CN(C)S(=O)(=O)c2cn(C)cn2)OCCCC[C@H](C)Oc2ccc(NC(=O)Nc3cccc4ccccc34)cc2C1=O 18.8%
CC(C)NC(=O)Nc1ccc2c(c1)CC(=O)N([C@H](C)CO)C[C@@H](C)[C@@H](CN(C)Cc1ccc(-c3ccccc3)cc1)O2 54.7%
C[C@@H]1CN([C@H](C)CO)S(=O)(=O)c2ccc(C3=CCCCC3)cc2O[C@H]1CN(C)Cc1cccnc1 53.5%
CC(C)C#Cc1ccc2c(c1)O[C@@H](CN(C)Cc1ccncc1)[C@@H](C)CN([C@H](C)CO)S2(=O)=O 30.4%
COc1ccc(NC(=O)O[C@H]2[C@H](OC(=O)Nc3ccccc3)[C@H](OC(=O)Nc3ccccc3)[C@@H](OC)O[C@@H]2CO)cc1 32.3%
C[C@H](NC(=O)N(C)C[C@@H]1OCc2ccccc2-c2c(n(C)c3ccccc23)C(=O)N([C@H](C)CO)C[C@H]1C)c1ccccc1 18.8%
CC(=O)N(C)C[C@H]1Oc2ncc(-c3ccc(C(=O)N(C)C)cc3)cc2C(=O)N([C@H](C)CO)C[C@H]1C -8.17%
COCC(=O)Nc1ccc2c(c1)C(=O)N(C)C[C@@H](OC)[C@H](C)CN[C@H](C)CO2 -10.3% [at 1.95 µM]
CO[C@@H]1CN(C)C(=O)c2ccc(NC(=O)Nc3ccc4c(c3)OCO4)cc2OC[C@@H](C)NC[C@@H]1C 10.6%
COc1ccc(CN(C)C[C@H]2OCCCC[C@@H](C)Oc3ccc(NC(=O)Nc4ccc5c(c4)OCO5)cc3C(=O)N([C@@H](C)CO)C[C@@H]2C)cc1 44.6%
C[C@@H]1CN([C@@H](C)CO)C(=O)c2ccccc2-c2ccccc2CO[C@H]1CN(C)S(=O)(=O)c1ccsc1 36%
C[C@@H](C(=O)N(C)C[C@H]1OCc2ccccc2-c2ccccc2C(=O)N([C@@H](C)CO)C[C@@H]1C)c1ccccc1 -9.53% [at 8 µM]
C[C@@H]1CCCCO[C@H](CN(C)S(=O)(=O)c2ccc(Cl)cc2)[C@H](C)CN([C@@H](C)CO)C(=O)c2cc(N(C)C)ccc2O1 25.4%
O=C(N[C@H]1C=C[C@@H](CC(=O)N2CCOCC2)O[C@H]1CO)c1cccc(F)c1 9.04%
C[C@@H]1CN([C@H](C)CO)C(=O)c2cc(C#C[C@@H](C)O)cnc2O[C@@H]1CN(C)Cc1ccc(-c2ccccc2)cc1 -9.01% [at 1.95 µM]
C[C@@H]1CCCCO[C@@H](CN(C)CC2CC2)[C@H](C)CN([C@H](C)CO)C(=O)c2cc(NC(=O)Nc3cccc4ccccc34)ccc2O1 12.9%
COCC(=O)Nc1ccc2c(c1)C(=O)N(C)C[C@@H](OC)[C@H](C)CN(C(=O)CN1CCOCC1)[C@H](C)CO2 -15.1% [at 2.1 µM]
C[C@H]1CN([C@@H](C)CO)C(=O)c2cc(NC(=O)CCC(F)(F)F)ccc2O[C@H]1CN(C)Cc1ccc(-c2ccccc2)cc1 46.6%
CO[C@H]1CN(C)C(=O)c2cc(NC(=O)Nc3cccc(F)c3)ccc2OC[C@H](C)N(C)C[C@H]1C -7.19% [at 0.5 µM]
COc1ccc([Si](C)(C)[C@H]2[C@H](CCO)O[C@@]3(C(=O)N(C)c4ccccc43)[C@@H]2C)cc1 12.6% [at 8 µM]
CCCC#Cc1ccc2c(c1)O[C@@H](CN(C)Cc1ccncc1)[C@H](C)CN([C@H](C)CO)S2(=O)=O 15.9%
COc1cccc(S(=O)(=O)Nc2ccc3c(c2)[C@H]2C[C@@H](CC(=O)NC4CCCCC4)O[C@@H](CO)[C@H]2O3)c1 -11.1% [at 1.95 µM]
O=C(C[C@H]1C[C@H]2c3cc(NC(=O)Nc4ccc(C(F)(F)F)cc4)ccc3O[C@H]2[C@@H](CO)O1)NC1CCCCC1 -14.7% [at 1.95 µM]
COc1ccc(S(=O)(=O)N(C)C[C@@H]2Oc3ccc(NC(=O)CCCN(C)C)cc3CC(=O)N([C@@H](C)CO)C[C@H]2C)cc1 -7.02% [at 1.95 µM]
CO[C@@H]1CN(C)C(=O)c2ccc(NC(=O)Nc3ccc4c(c3)OCO4)cc2OC[C@H](C)NC[C@H]1C -8.6% [at 0.5 µM]
CCC(=O)Nc1ccc2c(c1)C(=O)N(C)C[C@@H](OC)[C@@H](C)CN[C@@H](C)CO2 6.81% [at 0.5 µM]
CO[C@@H]1CN(C)C(=O)c2cc(NC(=O)Nc3ccc(F)cc3)ccc2OC[C@H](C)NC[C@H]1C -13.4% [at 1.95 µM]
CO[C@H]1CN(C)C(=O)c2cc(NC(=O)Nc3ccc(F)cc3)ccc2OC[C@@H](C)NC[C@@H]1C -7.9% [at 0.5 µM]
CO[C@H]1CN(C)C(=O)c2cc(NC(=O)Nc3ccc(F)cc3)ccc2OC[C@H](C)NC[C@@H]1C -22.1%
